From PubChem BioAssay
CCHFV vOTU inh: CCHFV vOTU protease inhibition; Pep-AMC fluorescence; AID 651958; inhibition, % at 11.5 µM; 0.55% of 370,000 active; in the data active = inhibition above about 30%; also: 0% = vehicle wells with enzyme and 100% = no enzyme wells
GDH-TPI counter-1: inhibits GDH-TPI coupling enzymes, artifact for Mtb FBA screen. GDH-TPI coupled enzyme counterscreen, NADH absorbance. inhibition, % at 4.8 µM. 1.2% of 360,000 active. AID 588335; in the data active = inhibition above about 30%;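 also: 0% = DMSO wells and 100% = wells lacking the enzyme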
FBA Mtb inh: Mtb fructose-bisphosphate aldolase inhibition; purified M. tuberculosis FBA, fluorescence read-out; inhibition, % at 1 µM; P9WQA3; 2.3% of 360,000 active;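 also: 0% = vehicle and 100% = reference inhibitor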
Target sequence (P9WQA3 whole entry, looked up): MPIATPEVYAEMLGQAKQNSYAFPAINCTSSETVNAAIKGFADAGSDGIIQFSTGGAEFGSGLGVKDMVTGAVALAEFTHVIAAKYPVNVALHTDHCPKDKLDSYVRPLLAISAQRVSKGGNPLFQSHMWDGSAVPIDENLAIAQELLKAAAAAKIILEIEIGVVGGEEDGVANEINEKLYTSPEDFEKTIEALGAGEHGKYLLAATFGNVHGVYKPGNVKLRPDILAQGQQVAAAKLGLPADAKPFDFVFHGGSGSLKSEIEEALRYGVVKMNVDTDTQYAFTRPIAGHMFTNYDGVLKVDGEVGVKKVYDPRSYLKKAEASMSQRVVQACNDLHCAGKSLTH
Vc quorum ag: quorum light induction in luxS cqsA deficient V. cholerae. V. cholerae BH1578 lux reporter, luminescence, 6 h. activation, % at 18.7 µM. 0.16% of 350,000 active; in the data active = activation mostly above about 9.7%, no sharp cut-off
Mtb FBA inh conf: confirmation of M. tuberculosis fructose-bisphosphate aldolase inhibitors | shares compounds with FBA Mtb inh | purified M. tuberculosis FBA, fluorescence read-out | inhibition, % at 1 µM | 78% of 5,600 active;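 also: 0% = vehicle wells and 100% = reference inhibitor wells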
GDH-TPI counter-2: counter-screen for M. tuberculosis FBA inhibitors: GDH-TPI coupled enzyme inhibition; inhibition, % at 1 µM; 81% of 5,600 active; GDH-TPI coupled enzyme counterscreen, fluorescence; shares compounds with FBA Mtb inh; AID 652141; in the data active = inhibition above about 10%
GDH-TPI DR: GDH-TPI dose response counter-screen for Mtb FBA. 79% of 170 active. GDH-TPI coupled enzyme assay, fluorescence, artifact counterscreen. shares compounds with FBA Mtb inh. IC50, µM; call rule not given here
* hit, by the source's call. Compounds with a hit are over-represented: about 3.9% of the library has one in this group of screens. Rule as the data show it, unless noted: active = inhibition above about 27%; inactive = the rest.

How did COc1ccccc1C(CCN(Cc1cccs1)C(C)=O)c1ccco1 (stereo not drawn) do in these assays?
CCHFV vOTU inh: 11; GDH-TPI counter-1: 1; FBA Mtb inh: -4; Vc quorum ag: inactive

Results for CCN(CC)S(=O)(=O)c1ccc(C(=O)OCC(=O)Nc2ccc(-c3nc4ccc(C)cc4s3)cc2)cc1 ?
CCHFV vOTU inh: -24; GDH-TPI counter-1: 18; FBA Mtb inh: 28*; Vc quorum ag: -1; Mtb FBA inh conf: -2; GDH-TPI counter-2: -2

How did O=C(c1ccc(Cl)c(S(=O)(=O)Nc2ccc(F)cc2)c1)N1CCN(c2ccccn2)CC1 do in these assays?
CCHFV vOTU inh: 7; GDH-TPI counter-1: 5; FBA Mtb inh: 5; Vc quorum ag: 2

How did CCOC(=O)c1cc(Cl)c2c(ccc3ccccc32)n1 do in these assays?
CCHFV vOTU inh: 0; GDH-TPI counter-1: 9; FBA Mtb inh: 1; Vc quorum ag: 0

What do the screens show for `COC(=O)C1=C(C)NC2=C(C(=O)CCC2)C1c1cn(Cc2ccc(Br)cc2)nc1-c1ccccc1` (stereo not drawn)?
CCHFV vOTU inh: -26; GDH-TPI counter-1: 10; FBA Mtb inh: 28*; Vc quorum ag: inactive; Mtb FBA inh conf: 41*; GDH-TPI counter-2: 30*

What do the screens show for `CC(C)OC(=O)c1cc2c(ccn2C)n1CC(=O)N1CCC(Cc2ccccc2)CC1`?
CCHFV vOTU inh: 14; GDH-TPI counter-1: 4; FBA Mtb inh: 3; Vc quorum ag: -3

How did O=C(O)CC/C(=N/NC(=O)c1cn(-c2ccccc2)nc1-c1ccccc1)C(=O)O do in these assays?
CCHFV vOTU inh: -7; GDH-TPI counter-1: 2; FBA Mtb inh: 31*; Vc quorum ag: 6; Mtb FBA inh conf: 66*; GDH-TPI counter-2: 64*

Results for CNc1cc(=O)n(C)c(=O)n1-c1ccccc1 ?
CCHFV vOTU inh: -15; GDH-TPI counter-1: -3; FBA Mtb inh: -1; Vc quorum ag: 0

What do the screens show for `CCOC(=O)Nc1nnc(Cc2ccc(Cl)c(Cl)c2)s1`?
CCHFV vOTU inh: -1; GDH-TPI counter-1: -4; FBA Mtb inh: 103*; Vc quorum ag: inactive; Mtb FBA inh conf: 63*; GDH-TPI counter-2: 47*

Results for O=S(=O)(c1ccc(Cl)nc1)N(Cc1ccccc1)Cc1ccccc1 ?
CCHFV vOTU inh: 8; GDH-TPI counter-1: -3; FBA Mtb inh: 3; Vc quorum ag: 0

How did Cc1nc2sc3c(NCc4ccco4)ncnc3c2c2c1COC(C)(C)C2 do in these assays?
CCHFV vOTU inh: -5; GDH-TPI counter-1: -1; FBA Mtb inh: 5; Vc quorum ag: inactive

How did COc1cccc(C(=O)NN2CC(O)=C(c3nc4ccccc4s3)C2=N)c1 do in these assays?
CCHFV vOTU inh: -5; GDH-TPI counter-1: 13; FBA Mtb inh: 1; Vc quorum ag: -1

What do the screens show for `C=CCn1c(O)c(C=Nc2c(C)n(C)n(-c3ccccc3)c2=O)c(=O)[nH]c1=O`?
CCHFV vOTU inh: 16; GDH-TPI counter-1: 11; FBA Mtb inh: 1; Vc quorum ag: 1

How did Cc1ccc(-n2c(=O)c(C#N)cc3c(=O)n4cccc(C)c4nc32)cc1 do in these assays?
CCHFV vOTU inh: -45; GDH-TPI counter-1: -1; FBA Mtb inh: 62*; Vc quorum ag: inactive; Mtb FBA inh conf: 138*; GDH-TPI counter-2: 84*

Results for COC(=O)c1cc(COc2ccc3c4c(c(=O)oc3c2)CCCC4)c(C)o1 ?
CCHFV vOTU inh: -25; GDH-TPI counter-1: 12; FBA Mtb inh: 19; Vc quorum ag: -1

Results for COc1ccc(-c2cn3cccc(C)c3n2)cc1F ?
CCHFV vOTU inh: -6; GDH-TPI counter-1: -2; FBA Mtb inh: 31*; Vc quorum ag: -2; Mtb FBA inh conf: -4; GDH-TPI counter-2: -7

How did C[C@@H](CO)NC(=O)c1ccc2c3n(nc2c1)-c1ccccc1CO3 do in these assays?
CCHFV vOTU inh: -7; GDH-TPI counter-1: 17; FBA Mtb inh: 22; Vc quorum ag: -5

Results for COc1ccc(Br)cc1CN(C)C(=O)C1=CC=CN2CCS(=O)(=O)N=C12 ?
CCHFV vOTU inh: 1; GDH-TPI counter-1: 9; FBA Mtb inh: 1; Vc quorum ag: inactive

Results for COCC(C)OC(=O)c1c(N)n(CC(C)C)c2nc3ccccc3nc12 (stereo not drawn) ?
CCHFV vOTU inh: -243; GDH-TPI counter-1: 9; FBA Mtb inh: 99*; Vc quorum ag: -5; Mtb FBA inh conf: 4; GDH-TPI counter-2: 3

What do the screens show for `CCC(CO)Nc1ccn2nc(-c3cc(OC)c(OC)c(OC)c3)cc2n1` (stereo not drawn)?
CCHFV vOTU inh: -5; GDH-TPI counter-1: 14; FBA Mtb inh: 32*; Vc quorum ag: 0; Mtb FBA inh conf: -9; GDH-TPI counter-2: -7

How did Cc1ccc(-c2nc3ccccc3n3nnnc23)cc1 do in these assays?
CCHFV vOTU inh: 1; GDH-TPI counter-1: 12; FBA Mtb inh: 3; Vc quorum ag: -5

How did COC(=O)Cc1c(C)c2ccc(OC3CCCCC3=O)cc2oc1=O (stereo not drawn) do in these assays?
CCHFV vOTU inh: -57; GDH-TPI counter-1: 13; FBA Mtb inh: 103*; Vc quorum ag: inactive; Mtb FBA inh conf: 140*; GDH-TPI counter-2: 144*

Results for COc1cc2sc(-c3ccc(S(C)(=O)=O)cc3)c(C#CCO)c2cc1OC ?
CCHFV vOTU inh: -13; GDH-TPI counter-1: 27; FBA Mtb inh: 54*; Vc quorum ag: 2; Mtb FBA inh conf: 112*; GDH-TPI counter-2: 87*

Results for c1ccc(CNc2nc(NCc3cccs3)nc3ccsc23)cc1 ?
CCHFV vOTU inh: 7; GDH-TPI counter-1: 6; FBA Mtb inh: 1; Vc quorum ag: inactive

Results for CC(=O)N1CCOc2ccc(S(=O)(=O)NCc3ccc(C)cc3)cc21 ?
CCHFV vOTU inh: 6; GDH-TPI counter-1: 1; FBA Mtb inh: -3; Vc quorum ag: -1

Results for CC1(C(=O)Nc2ccccc2)Cc2c(-c3ccc4c(c3)OCO4)ccnc2O1 (stereo not drawn) ?
CCHFV vOTU inh: 6; GDH-TPI counter-1: 4; FBA Mtb inh: 48*; Vc quorum ag: inactive; Mtb FBA inh conf: 24; GDH-TPI counter-2: 10; GDH-TPI DR: 4.5*

Results for CC(C)NC(=S)N/N=C/c1ccc(N2CCOCC2)cc1 ?
CCHFV vOTU inh: -32; GDH-TPI counter-1: 40*; FBA Mtb inh: 38*; Vc quorum ag: 1; Mtb FBA inh conf: 120*; GDH-TPI counter-2: 89*

What do the screens show for `COc1ccc(-c2csc(-c3ccc(C(=O)O)cc3)n2)cc1`?
CCHFV vOTU inh: -43; GDH-TPI counter-1: 22; FBA Mtb inh: 49*; Vc quorum ag: inactive; Mtb FBA inh conf: 58*; GDH-TPI counter-2: 43*

How did Cc1cc(-c2ccccc2)n2nc(C)c(C#N)c2n1 do in these assays?
CCHFV vOTU inh: -25; GDH-TPI counter-1: 7; FBA Mtb inh: 27*; Vc quorum ag: 0; Mtb FBA inh conf: active; GDH-TPI counter-2: active

Results for Cc1cc(F)ccc1NCC(=O)Nc1ccccc1Br ?
CCHFV vOTU inh: -18; GDH-TPI counter-1: 2; FBA Mtb inh: 50*; Vc quorum ag: inactive; Mtb FBA inh conf: 47*; GDH-TPI counter-2: 39*
